Source: PubChem (The Scripps Research Institute Molecular Screening Center)
Shown are actives, neighbours in structure and some others; about 2.9% of the full set was active somewhere.
PLCg1 inh: blocks human PLC-gamma1 enzyme activity. P19174. inhibition, % at 12.2 µM. 370,000 tested, 0.84% active. AID 720700. purified PLC-gamma1, fluorogenic substrate, fluorescence; in the data active = inhibition above about 9.5%
ADAM17 inh: inhibits human ADAM17; P78536; recombinant ADAM17, EDANS/DABCYL FRET peptide cleavage; inhibition, % at 6.95 µM; 370,000 tested, 0.83% active; AID 720648;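 active = inhibition above the mean of compounds lying between control limits plus 3 SD, set per campaign, cut at about 8.5% in these data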;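 also: 0% = DMSO-only wells as the low control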
PLCb3 inh: inhibitors of human phospholipase C beta3 | Purified PLC-beta3, fluorogenic substrate, fluorescence | inhibition, % at 12.2 µM | 370,000 tested, 0.18% active | AID 720704;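 also: 0% = median of compound wells on plate and 100% = full blocker control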
KLK7 zymogen act: activators of human kallikrein-7 zymogen. purified proKLK7, EDANS-DABCYL substrate fluorescence; 100% is mature enzyme control, 0% vehicle. AID 652039. 370,000 tested, 0.9% active. activation, % at 7 µM;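 active = activation above the mean of all tested compounds plus 3 SD, computed per campaign excluding outliers beyond control limits, cut at about 13% in these data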
Target sequence (P49862 whole entry, looked up): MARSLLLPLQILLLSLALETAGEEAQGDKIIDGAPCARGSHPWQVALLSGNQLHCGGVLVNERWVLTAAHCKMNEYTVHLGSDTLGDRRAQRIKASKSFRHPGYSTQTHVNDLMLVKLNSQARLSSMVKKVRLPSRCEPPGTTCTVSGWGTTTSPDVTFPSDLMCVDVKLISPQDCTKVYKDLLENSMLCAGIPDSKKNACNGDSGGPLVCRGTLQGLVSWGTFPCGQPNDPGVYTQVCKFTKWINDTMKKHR
ADAM10 inh: inhibits human ADAM10 | O14672 | 370,000 tested, 0.62% active | recombinant ADAM10, EDANS/DABCYL FRET peptide cleavage, 3 h | AID 720582 | inhibition, % at 7 µM;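 active = inhibition above a per-campaign cutoff equal to the mean of compounds falling between control-based bounds plus 3 SD, cut at about 20% in these data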;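 also: 0% = DMSO wells while the 100% control is not disclosed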
PLCg1 ctr: inhibits human PLC-gamma1 in PLC-beta3 counter-screen | AID 743258 | purified PLC-gamma1, fluorogenic substrate, fluorescence | inhibition, % at 12.3 µM | shares compounds with PLCg1 inh | 3,300 tested, 3.1% active; in the data active = inhibition above about 9.5%
PLCb3 confirm: confirmation of human PLC-beta3 inhibitors | shares compounds with PLCg1 inh | purified PLC-beta3, fluorogenic substrate fluorescence | inhibition, % at 12.3 µM | 3,300 tested, 1% active
Starred values were filed as active, the others as inactive; i = inactive; x = no result given. Rule as the data show it, unless noted: active = inhibition above about 11%; inactive = the rest.

SMILES | PLCg1 inh | ADAM17 inh | PLCb3 inh | KLK7 zymogen act | ADAM10 inh | PLCg1 ctr | PLCb3 confirm
CC1(C)CC1C(=O)Nc1ccc([N+](=O)[O-])cc1Br (stereo unspecified) | 3.6 | 3.4 | 4.3 | 0.7 | 16.1 | x | x
COc1ccc(Br)cc1S(=O)(=O)N1CC(C)OC(C)C1 (stereo unspecified) | 4.5 | 5.0 | 11.0* | 0.1 | -3.1 | -5.3 | -3.5
CC(C)=NOc1nc(N(C)C)nc(N2CCOCC2)n1 | 10.9* | 1.8 | 10.9* | -0.4 | 8.7 | -2.3 | -0.2
O=C(Oc1ccc2c3c(c(=O)oc2c1)CCCC3)c1cccs1 | -288.5 | -263.4 | -315.9 | -23.8 | i | x | x
O=C(Nc1ccc(F)cc1F)c1c(C(F)(F)F)ccnc1Oc1ccccc1 | 11.1* | 2.7 | 1.0 | 0.3 | 10.3 | -5.1 | 0.9
CSCc1ccc(C(=O)NC(C)c2ccc(-n3ccnc3)cc2)cc1 (stereo unspecified) | 0.4 | -2.2 | -7.3 | 0.0 | -6.9 | x | x
Cc1csc(NC(=O)CSc2nnc(-c3ccc(Cl)cc3)n2N)n1 | 10.3* | -3.8 | -5.7 | -0.3 | -4.1 | -2.9 | 0.6
Cn1cc(C(=O)NC2C3CC4CC(C3)CC2C4)cn1 (stereo unspecified) | 12.1* | -5.0 | 1.9 | -0.4 | -3.0 | -3.6 | -5.6
CN(C)S(=O)(=O)c1cc(NC(=O)COC(=O)CCc2ccccc2)ccc1Cl | -0.2 | -2.2 | -12.2 | 0.0 | 1.6 | x | x
O=C(c1cccc(C(F)(F)F)c1)N1CCOC12CCN(c1ncc(C(F)(F)F)cc1Cl)CC2 | 10.8* | 7.6 | 1.9 | 0.0 | 8.8 | -5.0 | -3.3
O=C(c1cccs1)N(Cc1cccc(Cl)c1)C1CCS(=O)(=O)C1 (stereo unspecified) | -0.1 | -4.3 | 0.5 | 0.3 | 1.3 | x | x
O=C(OCc1ccccc1Cl)c1cccnc1Cl | 13.9* | 4.8 | 7.8 | 0.7 | 5.0 | -8.0 | -2.1
NC1=NC2(CCN(Cc3ccccc3)CC2)n2c(nc3ccccc32)N1 | 11.6* | 4.4 | 3.8 | 0.1 | 5.9 | -1.8 | -4.6
Cc1nc(N2CCOCC2)[nH]c(=O)c1[N+](=O)[O-] | 12.9* | 2.8 | -2.4 | 0.9 | 14.0 | 0.5 | 1.8
Cc1ccc(S(=O)(=O)N2CCN(C(=O)CSc3ccc(Cl)cc3)CC2)cc1 | 4.1 | 0.6 | 3.1 | -0.4 | 11.1 | x | x
CC(C)(C)OC(=O)C[C@H]1C/C=C\C[C@@H](CC(=O)N(CCO)Cc2ccccc2)C(=O)N2CCC[C@@H]2COC1=O | 0.1 | 8.5 | 10.7* | -0.8 | 6.6 | -5.4 | -2.3
CCOC(=O)c1csc(-c2sccc2Br)n1 | 14.0* | 7.4 | 0.7 | 0.1 | 12.1 | -3.7 | -4.0
Cc1ccccc1CNC1CCCCC1 | 5.4 | 2.0 | 11.8* | -0.2 | 10.4 | -4.0 | -1.0
CN1C(=O)SC(Nc2ccc(F)cc2)C1=O (stereo unspecified) | -2.5 | -3.9 | -0.8 | 0.1 | -14.1 | x | x
O=C(CCS(=O)(=O)c1cccs1)Nc1ccc(C(=O)NCc2ccc(F)cc2)cc1 | 9.6* | 3.6 | 9.9 | -0.4 | 7.7 | -9.0 | -1.7
Cc1ccc(-n2c(=O)[nH]c3c(oc4ccccc43)c2=O)cc1 | -3.8 | -5.4 | -8.3 | -0.3 | -29.5 | x | x
c1ccc(-c2ccc(-c3nc(-c4ccncc4)no3)cc2)cc1 | 0.9 | -2.5 | 3.7 | -0.2 | -3.8 | x | x
NS(=O)(=O)c1ccc(N/N=C/c2ccc[nH]2)c([N+](=O)[O-])c1 | 11.6* | 5.4 | 3.0 | 0.2 | 6.5 | 2.2 | 7.3
COc1ccc(CNc2nc3ccccc3n2C)c(O)c1 | 2.6 | -1.6 | 3.6 | -0.1 | 14.4 | x | x
CN(C)CCCNc1nc(N)c([N+](=O)[O-])c(NCc2ccccc2)n1 | 9.7* | 5.3 | -0.8 | -0.1 | 0.2 | -1.4 | 1.1
SMILES | PLCg1 inh | ADAM17 inh | PLCb3 inh | KLK7 zymogen act | ADAM10 inh | PLCg1 ctr | PLCb3 confirm
CCC(C)N1CC23C=CC(O2)C(C(=O)OCc2ccccc2)C3C1=O (stereo unspecified) | 4.2 | 3.3 | 13.8* | -0.3 | 0.1 | -4.4 | -0.9
Cc1cccc(NC(=S)N(Cc2cccc(Br)c2)CC2CCC(C(=O)O)CC2)c1 (stereo unspecified) | 10.9* | 2.5 | -0.8 | 0.4 | 6.5 | -10.7 | -5.2
COc1ccc(S(=O)(=O)N2CCOCC2)cc1NC(=O)CC(C)c1ccccc1 (stereo unspecified) | -2.8 | -3.0 | -1.7 | 0.1 | 1.6 | x | x
Cc1sc(NC(=O)C2=COCCO2)c(C(N)=O)c1C | -13.7 | -3.6 | -16.8 | 0.4 | -8.1 | x | x
CCC1(CC)NC(=O)N(CC(=O)OCC(=O)Nc2ccccc2[N+](=O)[O-])C1=O | 0.5 | -4.0 | -3.3 | -0.5 | -6.6 | x | x
O=C(CSc1n[nH]c(=O)n1C1CC1)Nc1ccc(OC(F)(F)F)cc1 | -3.5 | -1.5 | 0.3 | 0.1 | -3.7 | x | x
CCOC(=O)[C@]12CCCC=C1N(CCC1=CCCCC1)C(=O)[C@H](CC(=O)NCc1ccc(C)o1)C2 | -0.3 | -3.8 | 1.3 | 0.5 | -6.1 | x | x
COc1ccc(C(=O)NNC2=NC(C)(C)Cc3cc(C)c(C)cc32)cc1 | 0.3 | -3.3 | 0.7 | 0.5 | -2.5 | x | x
O=C(CN1CCN(C(=O)c2ccccc2)CC1)Nc1ccc(Br)cn1 | 11.6* | 2.9 | 3.2 | 0.0 | 6.2 | -2.3 | -2.5
CCNS(=O)(=O)c1ccc(CCC(=O)Nc2ccccc2)cc1 | 3.5 | -1.5 | 3.0 | 0.4 | 1.0 | x | x
COc1ccc(C(=O)CCC(=O)Nc2cccc(Cl)c2)cc1 | 5.5 | 1.5 | -6.1 | 0.0 | 10.3 | x | x
COc1ccc(/C=N/N2CCN(C)CC2)cc1O | 11.0* | -0.5 | 3.1 | -0.4 | -6.7 | 5.5 | 0.9
O=P(c1ccccc1)(c1ccccc1)C(O)c1cccs1 (stereo unspecified) | 5.1 | 1.9 | 4.2 | -0.1 | 4.5 | x | x
CCN(CC(=O)Nc1c(F)cccc1F)C(=O)C1Cc2ccccc2CN1S(=O)(=O)CC (stereo unspecified) | -6.1 | -3.0 | -5.0 | 0.4 | -1.6 | x | x
CN(CC(=O)Nc1cccc(F)c1)C(=O)COc1cccc2c1OC(C)(C)C2 | -1.8 | -1.3 | -5.5 | -0.1 | -10.2 | x | x
Cc1nc(SCC(=O)Nc2cccc(S(=O)(=O)N3CCOCC3)c2)nc(C)c1C | 13.6* | 6.8 | 4.0 | -0.4 | 6.7 | -5.8 | -3.5
CN(C)c1ccc(N2C(=NC(=O)c3ccccc3)SC3CS(=O)(=O)CC32)cc1 (stereo unspecified) | -6.6 | 1.0 | -6.6 | 0.6 | 2.0 | x | x
COC(=O)C1=C(C)N(Cc2cccc(C(F)(F)F)c2)C(=NCc2ccccc2C(F)(F)F)NC1c1ccc(Cl)cc1 (stereo unspecified) | 1.3 | 7.5 | 13.7* | 0.2 | 1.9 | -3.0 | -4.1
CC(=O)c1c(C)n(CC(=O)NCc2ccc3c(c2)OCO3)c2ccccc12 | 11.4* | -1.9 | -4.8 | -0.4 | -1.6 | -7.3 | -2.0
Cc1nc2ccc(NS(=O)(=O)c3ccccc3F)cc2s1 | -34.5 | -8.5 | -48.5 | -0.9 | -9.3 | x | x
COc1ccc(-c2noc(-c3ccccc3C(=O)NCc3ccco3)n2)cc1OC | -1.7 | -2.4 | 0.8 | 0.4 | 4.5 | x | x
